# Measurements taken from the supplement of paper PMC12636033.
# ± gives the standard deviation of the averaged measurements. In all, about 33,000 sequences were measured (“E-score (rank enrichment, -0.5 to 0.5)”: median about -0.0043, highest 2% from about 0.24 on). Many of the other results were omitted from the sample, so the highest values are more common in it than they were.
# Test system: 2Sp-muMax20 (muMax20 with two 2,6-bis(methyl)pyridine Cys staples)
# Experiment: PBM 8-mer E-score (E-score (rank enrichment, -0.5 to 0.5)); higher = stronger preferential binding
# Protocol: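 Protein binding microarray (universal PBM chip covering all 10-mers in fixed probe flanks) with chemically synthesized human Max(13-93) bHLH-LZ analogs (not full-length Max) bearing noncanonical residues (hArg, Tha, Aib, Nle at 65) and aromatic Cys staples. Read-out per 8-mer (and its reverse complement): E-score (rank-based enrichment, -0.5 to 0.5) and Z-score of median probe intensity.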
row,Sequence,PBM 8-mer E-score
1,ACTGACTA,-0.00544 ± 0.014
2,ATCACGAT,0.00138 ± 0.12
3,ATTTCAGA,0.0234 ± 0.035
4,ATTCGAGC,-0.0718 ± 0.14
5,CGCGTGCC,0.0851 ± 0.061
6,ATTTCGTC,0.279 ± 0.019
7,CGGTGGGA,-0.0291 ± 0.0059
8,ACCTGGAT,-0.149 ± 0.028
9,CGTGGAAG,0.163 ± 0.035
10,GAGACAAC,0.00299 ± 0.013
11,GTAACATA,0.177 ± 0.016
12,GACTAGAA,0.177 ± 0.023
13,AATCATGA,0.124 ± 0.13
14,GGAGGGGA,0.244 ± 0.028
15,ACTACTAG,0.261 ± 0.086
16,CCCTATCC,-0.0867 ± 0.098
17,ATAACTTC,0.0494 ± 0.033
18,GTCTCGTA,-0.016 ± 0.023
19,ACCTCGTC,-0.0184 ± 0.011
20,CACCAACA,0.106 ± 0.0083
21,AGGTGTCG,-0.0243 ± 0.082
22,CGATTGCA,0.000985 ± 0.025
23,AACAATTA,0.246 ± 0.078
24,GCCCACCC,0.417 ± 0.02
25,CATTCAAG,-0.108 ± 0.079

row,Sequence,PBM 8-mer E-score
1,CACGACGG,0.0169 ± 0.013
2,AACAAGTT,0.0512 ± 0.042
3,AAATATAA,0.255 ± 0.03
4,ATGCTTTA,0.138 ± 0.081
5,AACGTGGG,0.1 ± 0.047
6,TACGTGAA,0.0426 ± 0.043
7,GCCCGGGC,-0.296 ± 0.055
8,AGTCATAG,0.0709 ± 0.034
9,ATGGTATG,0.0455 ± 0.0021
10,CCGAGCTC,-0.137 ± 0.0056
11,GTATCTCA,0.17 ± 0.075
12,ATCACATC,0.0931 ± 0.021
13,TCCGAAAA,-0.0537 ± 0.063
14,ACCTCTCT,-0.0431 ± 0.11
15,CTCAAAGA,-0.106 ± 0.0065
16,GATATAAA,0.191 ± 0.046
17,GCACCCCA,0.128 ± 0.071
18,ACCCTCCC,0.26 ± 0.043
19,GGGTGAAC,-0.0445 ± 0.0025
20,ATTAACTA,0.16 ± 0.003
21,AACGGCCC,-0.372 ± 0.037
22,GCTATACA,0.148 ± 0.0048
23,GACCCATA,0.188 ± 0.032
24,TCAATGGA,-0.0717 ± 0.0065
25,CCCCACAA,0.245 ± 0.013

row,Sequence,PBM 8-mer E-score
1,CGGTCGTC,-0.18 ± 0.017
2,AAACATGG,0.153 ± 0.0082
3,ATTAATGC,0.14 ± 0.0056
4,GCACGCGA,0.0689 ± 0.0054
5,ACATATAG,0.174 ± 0.031
6,CACACACC,-4e-05 ± 0.065
7,CACACGCG,0.281 ± 0.035
8,AGGGGTTG,0.258 ± 0.045
9,CGCACGCC,-0.0203 ± 0.1
10,ATATTGTC,0.121 ± 0.03
11,GTAATTAA,0.123 ± 0.033
12,ATACAGTA,0.259 ± 0.013
13,ATGTGTGC,-0.0334 ± 0.049
14,AAATGCTA,0.251 ± 0.058
15,ATACAAAA,0.359 ± 0.0063
16,AGAGCCCG,-0.276 ± 0.012
17,TAATATTA,0.343 ± 0.044
18,AATTTTCA,0.146 ± 0.05
19,GATGCTGA,-0.077 ± 0.021
20,AGTGGGGA,0.245 ± 0.011
21,CATGTTTC,0.0659 ± 0.0045
22,ATTATAAA,0.263 ± 0.069
23,AATCAGCG,-0.0281 ± 0.1
24,ACCAATAT,0.258 ± 0.045
25,ATATGAGC,0.148 ± 0.011

row,Sequence,PBM 8-mer E-score
1,AGCGTGCG,0.178 ± 0.02
2,CATGCAGG,0.0699 ± 0.036
3,TCGTCTCA,-0.0634 ± 0.048
4,GAAGCGCC,-0.146 ± 0.03
5,ATCCAGTC,-0.0864 ± 0.015
6,ATGTAGAG,0.0603 ± 0.063
7,AGCAACAG,-0.0291 ± 0.074
8,CCCACTTA,0.236 ± 0.023
9,ATCGTAAT,0.238 ± 0.0064
10,GATAATAA,0.161 ± 0.11
11,GAATAAAA,0.0399 ± 0.044
12,GCCAATGA,0.00492 ± 0.00047
13,ACAACGGA,-0.0195 ± 0.029
14,CACATCTA,0.258 ± 0.014
15,AAATTCTT,0.0344 ± 0.11
16,ATTACATC,0.126 ± 0.094
17,CATAAATA,0.33 ± 0.059
18,CCGAAGCC,-0.258 ± 0.035
19,CCCGTAGA,-0.219 ± 0.0027
20,AAACCCCC,-0.303 ± 0.11
21,AATTCCGA,-0.0265 ± 0.07
22,GCACGTCC,-0.107 ± 0.035
23,CTTAACTA,0.092 ± 0.0028
24,CAGTGCGG,-0.189 ± 0.025
25,CTACTAGA,0.05 ± 0.076

row,Sequence,PBM 8-mer E-score
1,ACCCGCCG,0.131 ± 0.01
2,ATAATCAC,0.0279 ± 0.026
3,CATGTGGA,0.16 ± 0.0062
4,GAGGGTCC,-0.156 ± 0.027
5,AAAATTAG,0.129 ± 0.0083
6,GACTAACA,0.0143 ± 0.0082
7,ATGTACTA,0.258 ± 0.061
8,AAATAGCC,0.155 ± 0.026
9,GAATCATC,-0.0799 ± 0.064
10,AGGGGACT,-0.0296 ± 0.079
11,AGATGTGC,0.0607 ± 0.028
12,CATGTTAC,0.256 ± 0.018
13,ACTGGCGC,0.0318 ± 0.075
14,CTACGTGA,-0.0272 ± 0.054
15,CAGCAACG,-0.129 ± 0.075
16,CGAACATC,0.00373 ± 0.037
17,CAAATTTG,0.117 ± 0.032
18,ACGTGTGC,0.238 ± 0.029
19,CACGGCCC,-0.216 ± 0.024
20,CTTCGTTC,-0.0473 ± 0.038
21,GTGTGAAA,0.11 ± 0.0048
22,CACCCACC,0.0762 ± 0.08
23,AACTAGCT,-0.0509 ± 0.098
24,CCGAAGCA,0.0942 ± 0.036
25,ATGTAAAT,0.159 ± 0.029

row,Sequence,PBM 8-mer E-score
1,ATGTTTAC,0.243 ± 0.073
2,CGCCAGCA,-0.199 ± 0.1
3,GCACGTTA,0.113 ± 0.039
4,ACGGGATA,0.146 ± 0.0045
5,CTATGACA,0.106 ± 0.0052
6,AACTATTA,0.169 ± 0.027
7,CCACCCCA,0.254 ± 0.043
8,CTCTTCAC,0.129 ± 0.00049
9,GTAATCTA,0.259 ± 0.056
10,AAATTATG,0.134 ± 0.036
11,ATCACGAG,-0.0973 ± 0.13
12,CACATCTC,-0.00875 ± 0.02
13,ATATGTGA,0.311 ± 0.022
14,GCAACGGC,-0.147 ± 0.018
15,AAGTCAAA,0.0188 ± 0.0089
16,AGAGCTAA,-0.0564 ± 0.081
17,ATAATCAG,0.304 ± 0.005
18,ACATACAT,0.252 ± 0.054
19,ACCGGTCC,-0.324 ± 0.028
20,ACCCCAAC,0.2 ± 0.075
21,ACGCCCTA,-0.000715 ± 0.088
22,ACTAGAAC,0.0769 ± 0.048
23,ATGCATTG,0.165 ± 0.0071
24,CAAATGTA,0.188 ± 0.012
25,GTTACATA,0.106 ± 0.096

row,Sequence,PBM 8-mer E-score
1,AGATGTGG,0.0241 ± 0.00082
2,ATGCATGG,0.13 ± 0.055
3,ATAAATAG,0.191 ± 0.021
4,TAGAGACA,-0.0515 ± 0.021
5,ACGCGTGC,0.177 ± 0.049
6,GGGGAACA,0.124 ± 0.0046
7,CCCCAAGA,0.144 ± 0.023
8,CTGGATCA,-0.158 ± 0.033
9,AGCTAGAC,-0.14 ± 0.029
10,ATGAGCAG,0.0835 ± 0.083
11,CGGTTCCC,-0.179 ± 0.095
12,ACCCCATG,0.297 ± 0.047
13,GACCGACA,-0.18 ± 0.052
14,TCACAAAA,0.0933 ± 0.021
15,GCATTACC,-0.136 ± 0.01
16,ATCTTAAT,0.165 ± 0.044
17,CGCTTAAA,0.0219 ± 0.026
18,AGTAGAAA,0.142 ± 0.006
19,ATGCATTC,0.285 ± 0.048
20,AGAATTTC,-0.0921 ± 0.041
21,GCTTAGCA,0.039 ± 0.11
22,AGCATGCT,0.332 ± 0.036
23,AGCACATA,0.0303 ± 0.1
24,AAAGCTGA,0.285 ± 0.0073
25,GTCTTTGA,-0.121 ± 0.016

row,Sequence,PBM 8-mer E-score
1,AGAAATCT,0.0669 ± 0.11
2,AAATGTGG,0.138 ± 0.015
3,CCTTTTTA,-0.0668 ± 0.03
4,ATAGAATA,0.171 ± 0.011
5,GCGCGCTA,0.235 ± 0.021
6,ACGTGGCC,-0.048 ± 0.005
7,ATTGAAGG,-0.0238 ± 0.14
8,CGAATGCA,0.32 ± 0.04
9,TACTAGTA,0.25 ± 0.055
10,AGACCGCG,0.0661 ± 0.0043
11,CGTGAAAA,0.109 ± 0.014
12,TCAACCGA,-0.0249 ± 0.02
13,ATTACTTG,0.18 ± 0.017
14,ATAAATAC,0.264 ± 0.019
15,CAGAAAAG,0.0222 ± 0.11
16,AATCATGG,0.129 ± 0.0058
17,CTATATCA,0.24 ± 0.0079
18,TATATATA,0.315 ± 0.019
19,CCCCCCTA,-0.112 ± 0.073
20,AGCATTAC,-0.0132 ± 0.0023
21,AGGAATGA,0.0595 ± 0.018
22,CTAGTAAA,0.12 ± 0.047
23,CGTATACA,0.0425 ± 0.12
24,GATCGATA,0.0711 ± 0.063
25,CAATGACA,0.128 ± 0.054

row,Sequence,PBM 8-mer E-score
1,AGAAGTGC,-0.15 ± 0.01
2,CGAACATA,0.255 ± 0.034
3,GCCCATAA,-0.0636 ± 0.086
4,ATATATTG,0.221 ± 0.0031
5,TGTTTTAA,0.0917 ± 0.0018
6,ATACAAGA,0.0902 ± 0.1
7,CCAGCTTA,-0.129 ± 0.07
8,TGACCTAA,0.00115 ± 0.0031
9,ATTATGTA,0.252 ± 0.063
10,CCAAGGGG,-0.104 ± 0.046
11,CGACGTGC,0.00092 ± 0.063
12,ATTTGGGC,0.119 ± 0.05
13,ACCTTATG,0.0929 ± 0.036
14,CATGGGCG,-0.0275 ± 0.017
15,CCAATGGG,-0.162 ± 0.09
16,CGAATCAA,0.241 ± 0.054
17,ACGTGTCA,0.139 ± 0.031
18,AAGGGGCG,-0.00545 ± 0.089
19,CGTGATCC,-0.0859 ± 0.026
20,ACGTGAAA,0.243 ± 0.025
